# Laboratory results published in PubChem BioAssay (NCATS).
# Inconclusive results are not listed. Calls of active or inactive are those of the source. Unless noted, calls follow the shape of the full dose curve.
# Target: Atrial natriuretic peptide receptor 1 (Homo sapiens) (UniProt P16066)
# Test: Natriuretic polypeptide receptor (hNpr1) antagonism - Pilot screen (AID 1347049);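 also: HEK293 cells with hNpr1 and GloSensor cGMP luciferase stimulated by 0.1 nM hNppA; agonist-evoked cGMP luminescence read 20 min after hNppA addition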; also: potency is read from the fitted curve at half-maximal effect; as to activity change, negative = inhibition: % is scaled to controls: 0 for no effect and ±100 for the full control effect
# Conditions: hNpr1 cells, antagonist mode cGMP read-out; series mostly up to 57.5 µM; activity change, negative = inhibition: at the top concentration
# Outline: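 Receptor antagonism read as cGMP-dependent luminescence in hNpr1/pGS-40F HEK293 cells: pre-read after 30 min compound exposure, post-read 20 min after hNppA agonist at 0.1 nM final, all at room temperature, protected from light; A-71915 titration as control.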
# Atrial natriuretic peptide receptor 1 (Homo sapiens), sequence (P16066 whole entry, looked up): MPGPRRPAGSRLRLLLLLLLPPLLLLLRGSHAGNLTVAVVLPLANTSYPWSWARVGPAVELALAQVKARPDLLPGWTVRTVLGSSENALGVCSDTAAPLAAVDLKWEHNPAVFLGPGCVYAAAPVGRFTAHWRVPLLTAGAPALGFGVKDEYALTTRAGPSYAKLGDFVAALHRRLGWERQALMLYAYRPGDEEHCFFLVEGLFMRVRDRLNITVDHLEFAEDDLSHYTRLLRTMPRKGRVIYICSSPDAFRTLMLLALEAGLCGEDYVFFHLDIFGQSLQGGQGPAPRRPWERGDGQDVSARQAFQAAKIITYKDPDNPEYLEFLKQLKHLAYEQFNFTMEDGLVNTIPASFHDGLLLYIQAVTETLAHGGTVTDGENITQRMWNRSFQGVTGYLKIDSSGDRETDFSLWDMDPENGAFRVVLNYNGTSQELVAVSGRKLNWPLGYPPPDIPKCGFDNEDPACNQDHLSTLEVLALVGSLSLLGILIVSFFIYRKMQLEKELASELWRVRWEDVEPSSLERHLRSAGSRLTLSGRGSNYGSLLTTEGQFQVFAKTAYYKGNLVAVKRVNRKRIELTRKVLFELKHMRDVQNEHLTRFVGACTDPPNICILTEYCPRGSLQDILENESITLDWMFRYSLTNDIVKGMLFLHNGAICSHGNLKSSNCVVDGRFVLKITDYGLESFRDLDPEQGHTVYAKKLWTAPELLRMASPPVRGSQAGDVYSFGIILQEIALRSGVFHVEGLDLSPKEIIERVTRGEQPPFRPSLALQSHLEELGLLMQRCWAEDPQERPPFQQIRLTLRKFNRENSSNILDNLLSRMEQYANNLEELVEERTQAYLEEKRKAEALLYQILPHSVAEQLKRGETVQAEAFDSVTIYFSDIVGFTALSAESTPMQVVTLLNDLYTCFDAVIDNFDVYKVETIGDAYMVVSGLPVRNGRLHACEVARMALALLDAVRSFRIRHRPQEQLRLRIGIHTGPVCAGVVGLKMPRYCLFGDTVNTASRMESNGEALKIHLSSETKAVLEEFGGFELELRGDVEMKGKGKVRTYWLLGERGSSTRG
Compound,"activity change, negative = inhibition",Potency
COc1ccccc1N1CCN(CCCCNS(=O)(=O)c2cccc3c(N(C)C)cccc23)CC1,-6.92% (inactive),–
C[N+](C)(CCCCCC[N+](C)(C)CCCN1C(=O)c2cccc3cccc(c23)C1=O)CCCN1C(=O)c2cccc3cccc(c23)C1=O,2.97% (inactive),–
CC[C@@H](C)[C@H]1O[C@]2(CC[C@H]1C)C[C@@H]1C[C@@H](CC=C(C)[C@@H](O[C@H]3C[C@H](OC)[C@@H](O[C@H]4C[C@H](OC)[C@@H](O)[C@H](C)O4)[C@H](C)O3)[C@@H](C)C=CC=C3CO[C@@H]4[C@H](O)C(C)=C[C@@H](C(=O)O1)[C@]34O)O2,-20.2% (inactive),–
Fc1cccc(/C=N/N=C/c2cccc(F)c2)c1,-27.2% (inactive),–
C[C@@H](NC(=O)/C(C#N)=C/c1ccc(O)c(O)c1)c1ccccc1,-0.668% (inactive),–
O=Nc1ccc2oc(=O)ccc2c1,-20.4% (inactive),–
CCCCCCCCCCCCCCCCCCNC(=O)OCC(COP(=O)([O-])OCC[n+]1ccsc1)OC (stereo not drawn),-0.711% (inactive),–
O=S(=O)(c1cccc2c(I)cccc12)N1CCCNCC1,-2.18% (inactive),–
CSc1ccccc1N1CCN(CCCCCC(=O)NC2CCCc3ccccc32)CC1 (stereo not drawn),-5.86% (inactive),–
COc1ccccc1CNCCCCCCNCCCCCCCCNCCCCCCNCc1ccccc1OC,-1.91% (inactive),–
OCC1O[C@H]([S-])[C@H](O)[C@@H](O)[C@@H]1O.[Au+] (stereo partly drawn),12.3% (inactive),–
CCCCCCCCCCCCCCCCCC(=O)NCC(COP(=O)([O-])OCC[N+](C)(C)C)OCC (stereo not drawn),-4.73% (inactive),–
C#CCN1C(C)=C(C(=O)OC)C(c2cccc([N+](=O)[O-])c2)C(C(=O)OCC)=C1C (stereo not drawn),-13.6% (inactive),–
CO/S(=N\S(=O)(=O)c1ccc(Cl)cc1)c1ccc([N+](=O)[O-])cc1 (stereo not drawn),14% (inactive),–
O=C(/C=C/c1ccc(O)cc1)c1ccc(O)cc1O,–,30.1 µM (active)
NC[C@@H]1O[C@H](C23CC4CC(CC(C4)C2)C3)Cc2c1ccc(O)c2O,2.79% (inactive),–
NC[C@H]1O[C@@H](n2cnc3c(N)ncnc32)[C@H](O)[C@@H]1O,9.98% (inactive),–
OC[C@H]1O[C@@H](n2cnc3c(Nc4ccccc4)ncnc32)[C@H](O)[C@@H]1O,13.8% (inactive),–
O=C(O)CCCC[C@@H]1CCSS1,4.25% (inactive),–
N#C/C(=C\c1ccc(-c2cc(Cl)ccc2Cl)o1)C(=O)Nc1cccc2ncccc12,-19.2% (inactive),–
CCCCCCCCc1ccc(-c2ccc(C(=O)O)cc2)cc1,4.51% (inactive),–

# Target: Atrial natriuretic peptide receptor 2 (Homo sapiens) (UniProt P20594)
# Test: Natriuretic polypeptide receptor (hNpr2) antagonism - Pilot subtype selectivity assay (AID 1347050); also: % is scaled to controls: 0 for no effect and ±100 for the full control effect
# Conditions: NPR2-expressing cells, cGMP antagonist-mode read-out; series mostly up to 38.3 µM; activity change, negative = inhibition: at the top concentration
# Outline: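 Antagonist mode: compounds (LOPAC1280, seven 1:5 dilutions) added 30 min before 1 nM hNppC stimulation of hNpr2-HEK293 cGMP-sensor cells; luminescence read before and 20 min after agonist at ambient temperature.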
# Atrial natriuretic peptide receptor 2 (Homo sapiens), sequence (P20594 whole entry, looked up): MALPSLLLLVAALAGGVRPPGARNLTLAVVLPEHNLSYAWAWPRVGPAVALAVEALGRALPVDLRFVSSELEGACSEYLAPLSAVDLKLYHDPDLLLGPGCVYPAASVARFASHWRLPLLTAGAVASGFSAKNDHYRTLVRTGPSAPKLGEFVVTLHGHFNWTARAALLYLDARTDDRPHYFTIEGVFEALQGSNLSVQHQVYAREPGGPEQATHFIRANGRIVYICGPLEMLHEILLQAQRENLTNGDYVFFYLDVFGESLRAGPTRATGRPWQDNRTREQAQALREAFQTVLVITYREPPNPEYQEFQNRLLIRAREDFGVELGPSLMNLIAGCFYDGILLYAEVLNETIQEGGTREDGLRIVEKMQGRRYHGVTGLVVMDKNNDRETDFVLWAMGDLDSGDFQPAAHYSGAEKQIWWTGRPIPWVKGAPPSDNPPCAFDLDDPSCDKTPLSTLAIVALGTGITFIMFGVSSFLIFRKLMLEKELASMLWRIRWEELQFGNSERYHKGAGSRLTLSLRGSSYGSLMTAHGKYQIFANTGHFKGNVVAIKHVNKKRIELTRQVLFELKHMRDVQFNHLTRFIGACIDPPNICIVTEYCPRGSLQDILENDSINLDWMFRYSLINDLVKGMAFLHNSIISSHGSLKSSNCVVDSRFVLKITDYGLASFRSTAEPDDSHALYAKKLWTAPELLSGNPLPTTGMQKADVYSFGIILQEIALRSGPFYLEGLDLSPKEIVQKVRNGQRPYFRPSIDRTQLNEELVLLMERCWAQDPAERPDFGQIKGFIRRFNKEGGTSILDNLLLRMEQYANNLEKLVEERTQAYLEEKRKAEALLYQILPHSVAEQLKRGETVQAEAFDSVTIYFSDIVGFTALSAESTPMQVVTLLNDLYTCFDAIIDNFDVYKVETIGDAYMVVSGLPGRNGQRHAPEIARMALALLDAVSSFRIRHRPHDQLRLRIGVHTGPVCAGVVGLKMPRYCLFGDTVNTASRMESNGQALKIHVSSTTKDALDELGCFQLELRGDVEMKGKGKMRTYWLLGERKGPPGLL
row,Compound,"activity change, negative = inhibition"
1,COc1ccccc1N1CCN(CCCCNS(=O)(=O)c2cccc3c(N(C)C)cccc23)CC1,-20.9% (inactive)
2,C[N+](C)(CCCCCC[N+](C)(C)CCCN1C(=O)c2cccc3cccc(c23)C1=O)CCCN1C(=O)c2cccc3cccc(c23)C1=O,-0.723% (inactive)
3,CC[C@@H](C)[C@H]1O[C@]2(CC[C@H]1C)C[C@@H]1C[C@@H](CC=C(C)[C@@H](O[C@H]3C[C@H](OC)[C@@H](O[C@H]4C[C@H](OC)[C@@H](O)[C@H](C)O4)[C@H](C)O3)[C@@H](C)C=CC=C3CO[C@@H]4[C@H](O)C(C)=C[C@@H](C(=O)O1)[C@]34O)O2,-4.07% (inactive)
4,C[C@@H](NC(=O)/C(C#N)=C/c1ccc(O)c(O)c1)c1ccccc1,-5.23% (inactive)
5,CCCCCCCCCCCCCCCCCCNC(=O)OCC(COP(=O)([O-])OCC[n+]1ccsc1)OC (stereo not drawn),8.05% (inactive)
6,CCCCCCCCCCCCCCCCCC(=O)OC(CC(=O)O)C[N+](C)(C)C (stereo not drawn),1.24% (inactive)
7,CSc1ccccc1N1CCN(CCCCCC(=O)NC2CCCc3ccccc32)CC1 (stereo not drawn),5.23% (inactive)
8,O=c1[nH]c2cc(C(F)(F)F)ccc2n1-c1cc(C(F)(F)F)ccc1O,-10.3% (inactive)
9,OCC1O[C@H]([S-])[C@H](O)[C@@H](O)[C@@H]1O.[Au+] (stereo partly drawn),5.42% (inactive)
10,O=C(c1cc(O)c(O)c([N+](=O)[O-])c1)c1ccccc1F,-23.1% (inactive)
11,CCCCC/C=C\CC(O)/C=C/c1cccc(CC(O)CCCCO)n1 (stereo not drawn),-21.6% (inactive)
12,CO/S(=N\S(=O)(=O)c1ccc(Cl)cc1)c1ccc([N+](=O)[O-])cc1 (stereo not drawn),1.2% (inactive)
13,NC[C@@H]1O[C@H](C23CC4CC(CC(C4)C2)C3)Cc2c1ccc(O)c2O,-27.5% (inactive)
14,OC[C@H]1O[C@@H](n2cnc3c(Nc4ccccc4)ncnc32)[C@H](O)[C@@H]1O,-0.182% (inactive)
15,O=C(O)CCCC[C@@H]1CCSS1,-3.02% (inactive)
16,Clc1ccc(N2CCN(Cc3cc4ccccn4n3)CC2)cc1,-3.43% (inactive)
17,CCCCCCCCc1ccc(-c2ccc(C(=O)O)cc2)cc1,-15.7% (inactive)

# Tested on: not listed separately
# Test: NS1 protein of Zika virus - qHTS assay to identify small molecule inhibitors in human HEK 293 cells (AID 1347053; active = well fitted inhibition curve with a large enough effect;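 also: plate controls were infected untreated cells for no effect and uninfected cells for full effect; nearly all actives have a fitted effect of over 55% in size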)
# Conditions: HEK293 ZIKV MR766 infection, NS1 TR-FRET, 24 h; series mostly up to 46.1 µM; activity change, negative = inhibition: at the top concentration
# Outline: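 Compound-treated (1 h pre-infection) HEK 293 cells infected with ZIKV MR766, MOI = 0.5; after 24 h at 37 C, NS1 read by TR-FRET; data normalized to uninfected and infected controls.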
row,Compound,"activity change, negative = inhibition"
1,O=c1cc(-c2ccccc2)oc2c(O)c(O)ccc12,10.4% (inactive)
2,Nc1ccn([C@@H]2O[C@H](CO)[C@@H](O)[C@@H]2O)c(=O)n1,25.1% (inactive)
3,Fc1cccc(/C=N/N=C/c2cccc(F)c2)c1,-6% (inactive)
4,O=Nc1ccc2oc(=O)ccc2c1,6.68% (inactive)
5,O=C(NOCC1CC1)c1cc(Br)c(F)c(F)c1Nc1ccc(I)cc1Cl,-27.4% (inactive)
6,CCCCCCCCCCCCCCCCCC(=O)OC(CC(=O)O)C[N+](C)(C)C (stereo not drawn),6.06% (inactive)
7,O=S(=O)(c1cccc2c(I)cccc12)N1CCCNCC1,142% (inactive)
8,CN[C@H](CC(C)C)C(=O)N[C@H]1C(=O)N[C@@H](CC(N)=O)C(=O)N[C@H]2C(=O)N[C@H]3C(=O)N[C@H](C(=O)N[C@H](C(=O)O)c4cc(O)cc(O)c4-c4cc3ccc4O)[C@H](O)c3ccc(c(Cl)c3)Oc3cc2cc(c3O[C@@H]2O[C@H](CO)[C@@H](O)[C@H](O)[C@H]2O[C@H]2C[C@](C)(N)[C@H](O)[C@H](C)O2)Oc2ccc(cc2Cl)[C@H]1O,-4.93% (inactive)
9,O=c1[nH]c2cc(C(F)(F)F)ccc2n1-c1cc(C(F)(F)F)ccc1O,2.89% (inactive)
10,COc1ccccc1CNCCCCCCNCCCCCCCCNCCCCCCNCc1ccccc1OC,7.81% (inactive)
11,O=C(Nc1ccncc1)c1cc([N+](=O)[O-])ccc1Cl,-15.2% (inactive)
12,CCC(CO)Nc1nc(NCc2ccccc2)c2ncn(C(C)C)c2n1 (stereo not drawn),12.2% (inactive)
13,N[C@H](CCCP(=O)(O)O)C(=O)O,-23% (inactive)
14,O=C(c1cc(O)c(O)c([N+](=O)[O-])c1)c1ccccc1F,-16.9% (inactive)
15,COCCOc1cc2nc[nH]c(=O)c2cc1OCCOC,-9.87% (inactive)
16,O=C(/C=C/c1ccc(O)cc1)c1ccc(O)cc1O,4.05% (inactive)
17,Nc1nc2ccc(Cl)cc2n2c(-c3ccccc3)nnc12,-1.84% (inactive)
18,NC[C@H]1O[C@@H](n2cnc3c(N)ncnc32)[C@H](O)[C@@H]1O,-11% (inactive)
19,Nc1nc2c(ncn2[C@@H]2O[C@H](CO)[C@@H](O)[C@@H]2O)c(=O)[nH]1,0.977% (inactive)
20,O=C1NC(O)=NC1(c1ccccc1)c1ccccc1,2.91% (inactive)
21,O=C(O)CCCC[C@@H]1CCSS1,-10.2% (inactive)
22,NS(=O)(=O)c1ccc(-n2nc(C(F)(F)F)cc2-c2ccc(Cl)cc2)cc1,-4.28% (inactive)
23,N#C/C(=C\c1ccc(-c2cc(Cl)ccc2Cl)o1)C(=O)Nc1cccc2ncccc12,10.9% (inactive)
24,Clc1ccc(N2CCN(Cc3cc4ccccn4n3)CC2)cc1,-0.266% (inactive)
25,CCCCCCCCc1ccc(-c2ccc(C(=O)O)cc2)cc1,-1.91% (inactive)
